This is part of a sample that, as a whole, favours compounds with a hit. Of some 83,000 tested, about 20% had one in any assay.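 Compound tested at a single concentration for 48 hours in 96-well plates; a percent growth value below 10 was scored as active.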 Unmarked numbers belong to inactive results. Activity calls are given as the source filed them.

The test system of one assay is OVCAR-3 ovarian. The experiment in a line: NCI-60 one-dose screen, 48 h (100 = growth as untreated, 0 = no growth, -100 = all killed). Conditions: 10 µM unless noted.
In the case of `COc1ccc(-c2c(-c3ccc(OC)c(O)c3)cnc3ncnn23)cc1`, the growth is 112%.

`O=C(Nc1ccc(F)cc1F)c1cc(Br)ccc1O`: the growth is 0.111% (active).

Consider `COc1ccc(-c2cc(=O)c3c(OC)c4ccoc4c(/C=C/C=O)c3o2)cc1`, for which the growth is 18.3%.

`Cc1nc(Nc2cn[nH]c2C(=O)Nc2ccc(CN3CCN(C)CC3)cc2)c2ccsc2n1`: the growth is 91.3%.

For the molecule `O=[N+]([O-])c1cc2c(ccc3occc32)o1`, the growth is 39.4%.

For the molecule `CN1CCN(c2nc(Nc3ccc(O)cc3)nc3ccccc23)CC1`, the growth was 59.5%.

As to `Nc1ncnc(N)c1NC(=O)c1ccc(OCc2ccccc2)cc1`, the growth is 110%.

`CSc1nc2c(c(=O)[nH]1)N=C1c3ccccc3C(=O)C1C(c1ccc(F)cc1)N2` (stereo unspecified): the growth is 21.7%.

`COc1ccc(-c2nc(-c3ccccn3)c(-c3ccccn3)n2CC(C)C)cc1OC1CCCC1`: the growth is 15.5%.

With `O=C1NC(=S)NC(=O)C1=Cc1cn(Cc2cn(Cc3cccc4ccccc34)nn2)c2ccccc12`, the growth is 102%.

Regarding `O=C(Nc1ccc(Br)cc1F)c1cc(Cl)ccc1O`, the growth is 2.24% (active).

Consider `CN1C(=O)N(C)C2Nn3c(s/c(=C4\C(=O)N(CCc5ccccc5)c5ccccc54)c3=O)=NC21` (stereo unspecified), for which the growth was 39.7%.

With `CC(=O)c1ccc(Cc2ccc(C(C)=O)s2)s1`, the growth was 100%.

As for `O=c1oc2ccc(F)cc2c(=O)n1-c1ccc(F)cc1F`, the growth is 4.14% (active).

For the molecule `O=C(Nc1ccc(-c2nc3cc4ccccc4cc3[nH]2)cc1)c1cccc(Br)c1`, the growth was 25.9%.

As for `CCOc1c(Br)cc(C2C(C(=O)OC)=CN(C)C=C2C(=O)OC)cc1OC`, the growth was 83.3%.

With `COc1ccc(Cn2c(Br)c3c(c2-c2cc(OC)c(OC)c(OC)c2)CCc2sc(NC(=O)c4ccc(OC)cc4)nc2-3)cc1`, the growth is 92.7%.

With `O=C1c2cc(Br)ccc2Oc2cc([N+](=O)[O-])ccc2N1c1ccc(I)cc1F`, the growth is 109%.

`COc1ccc(Nc2nc(N/N=C/c3ccc(O)cc3)nc(Nc3ccc([N+](=O)[O-])cc3)n2)cc1`: the growth is 124%.

Regarding `Nc1ccn(C2O[C@H](CO)[C@@H](O)[C@H]2O)c(=O)n1` (stereo partly specified), the growth is 88.7%.

Turning to `CCN1C(=O)N(CC)C2C1NN=c1s/c(=C3\C(=O)N(C(C)C)c4ccccc43)c(=O)n12` (stereo unspecified), the growth was 5.56% (active).

Consider `CC1(C)CC2(C)OC2C2(C1)N=NC(=Nc1ccccc1)O2` (stereo unspecified), for which the growth is 10.3%.

As to `COc1cc(C(C)n2cc(-c3ccccc3)nn2)ccc1OC1CCCC1` (stereo unspecified), the growth was 61.5%.

Turning to `COC(=O)C1=C(C)NC(C)=C(C(=O)OC)C(N2C(=O)CCC2=O)C1` (stereo unspecified), the growth is 99.6%.

Regarding `O=c1oc2ccc(Cl)cc2c(=O)n1-c1ccc(Cl)cc1F`, the growth is 5.29% (active).

In the case of `COc1ccc2sc(N(Cc3cccnc3)C(=O)c3ccc(C#N)cc3)nc2c1`, the growth was 92.2%.

With `O=C(O)CCCN1C(=O)C2C3CCC(C3)C2C1=O` (stereo unspecified), the growth was 112%.

With `CN1C(=O)N(C)C2(c3ccccc3)OC(=S)NC12c1ccccc1` (stereo unspecified), the growth is 97.4%.

Turning to `Nc1nonc1-n1nncc1-c1cccnc1`, the growth was 116%.

With `COc1cc(C(C)n2cc(-c3ccccc3)nn2)ccc1OC1CCCCC1` (stereo unspecified), the growth was 67.6%.

With `Nc1ccc(-c2nn3c(CCC(=O)c4nc5ncccc5[nH]4)nnc3s2)c(O)c1`, the growth is 100%.

With `O=NN(C(=O)NC1CCC(C(=O)O)CC1)C1CCC(C(=O)O)CC1` (stereo unspecified), the growth is 113%.

`COc1ccc(OC)c(/C=C/C(=O)c2c(C)nc3ccccc3c2/C=C/c2ccccc2)c1`: the growth was 37.4%.

Turning to `Cc1nc(Nc2ccccn2)sc1C(=O)/C=C/c1ccc(Cl)cc1`, the growth is -23.2% (active).

For `O=C(Nc1ccc(-c2nc3ccc(NC(=O)c4ccc(Cl)cc4)cc3[nH]2)cc1)c1ccc(Cl)cc1`, the growth was -64.9% (active).

Turning to `O=C(COc1cc(O)c2c(=O)cc(-c3ccccc3)oc2c1)Nc1ccccc1C(F)(F)F`, the growth is -2.06% (active).

Turning to `COc1ccc(CCN2C(=O)CCSC2=S)cc1OC`, the growth is 105%.

For `COc1ccc(Cn2c(Br)c3c(c2Br)-c2nc(N)sc2CC3)cc1`, the growth is 7.35% (active).

A further assay concerns HS 578T breast. The assay is described as above. To be noted: 10 µM unless noted.
On to `COc1ccc(-c2c(-c3ccc(OC)c(O)c3)cnc3ncnn23)cc1`, for which the growth is 104%.

`O=C(Nc1ccc(F)cc1F)c1cc(Br)ccc1O`: the growth was 10.2%.

Turning to `COc1ccc(-c2cc(=O)c3c(OC)c4ccoc4c(/C=C/C=O)c3o2)cc1`, the growth is 39.2%.

Turning to `Cc1nc(Nc2cn[nH]c2C(=O)Nc2ccc(CN3CCN(C)CC3)cc2)c2ccsc2n1`, the growth was 66.8%.

In the case of `O=[N+]([O-])c1cc2c(ccc3occc32)o1`, the growth is 50.4%.

Regarding `CN1CCN(c2nc(Nc3ccc(O)cc3)nc3ccccc23)CC1`, the growth was 89.2%.

As to `Nc1ncnc(N)c1NC(=O)c1ccc(OCc2ccccc2)cc1`, the growth is 103%.

Turning to `CSc1nc2c(c(=O)[nH]1)N=C1c3ccccc3C(=O)C1C(c1ccc(F)cc1)N2` (stereo unspecified), the growth was 66.8%.

As to `COc1ccc(-c2nc(-c3ccccn3)c(-c3ccccn3)n2CC(C)C)cc1OC1CCCC1`, the growth was 43.3%.

Consider `O=C1NC(=S)NC(=O)C1=Cc1cn(Cc2cn(Cc3cccc4ccccc34)nn2)c2ccccc12`, for which the growth was 81.9%.

For the molecule `O=C(Nc1ccc(Br)cc1F)c1cc(Cl)ccc1O`, the growth is 7.7% (active).

`CN1C(=O)N(C)C2Nn3c(s/c(=C4\C(=O)N(CCc5ccccc5)c5ccccc54)c3=O)=NC21` (stereo unspecified): the growth is 70.5%.

On to `CC(=O)c1ccc(Cc2ccc(C(C)=O)s2)s1`, for which the growth is 109%.

Take `O=c1oc2ccc(F)cc2c(=O)n1-c1ccc(F)cc1F`: the growth is 12.8%.

As to `O=C(Nc1ccc(-c2nc3cc4ccccc4cc3[nH]2)cc1)c1cccc(Br)c1`, the growth was 83.5%.

`CCOc1c(Br)cc(C2C(C(=O)OC)=CN(C)C=C2C(=O)OC)cc1OC`: the growth is 75.8%.

Turning to `COc1ccc(Cn2c(Br)c3c(c2-c2cc(OC)c(OC)c(OC)c2)CCc2sc(NC(=O)c4ccc(OC)cc4)nc2-3)cc1`, the growth was 83.7%.

Take `O=C1c2cc(Br)ccc2Oc2cc([N+](=O)[O-])ccc2N1c1ccc(I)cc1F`: the growth was 101%.

Regarding `COc1ccc(Nc2nc(N/N=C/c3ccc(O)cc3)nc(Nc3ccc([N+](=O)[O-])cc3)n2)cc1`, the growth is 110%.

With `Nc1ccn(C2O[C@H](CO)[C@@H](O)[C@H]2O)c(=O)n1` (stereo partly specified), the growth is 106%.

As for `CCN1C(=O)N(CC)C2C1NN=c1s/c(=C3\C(=O)N(C(C)C)c4ccccc43)c(=O)n12` (stereo unspecified), the growth was 36.7%.

Consider `CC1(C)CC2(C)OC2C2(C1)N=NC(=Nc1ccccc1)O2` (stereo unspecified), for which the growth was 103%.

Turning to `COc1cc(C(C)n2cc(-c3ccccc3)nn2)ccc1OC1CCCC1` (stereo unspecified), the growth is 94%.

Take `COC(=O)C1=C(C)NC(C)=C(C(=O)OC)C(N2C(=O)CCC2=O)C1` (stereo unspecified): the growth was 107%.

Regarding `O=c1oc2ccc(Cl)cc2c(=O)n1-c1ccc(Cl)cc1F`, the growth was -5.3% (active).

In the case of `COc1ccc2sc(N(Cc3cccnc3)C(=O)c3ccc(C#N)cc3)nc2c1`, the growth is 85.1%.

With `O=C(O)CCCN1C(=O)C2C3CCC(C3)C2C1=O` (stereo unspecified), the growth was 115%.

With `CN1C(=O)N(C)C2(c3ccccc3)OC(=S)NC12c1ccccc1` (stereo unspecified), the growth was 108%.

`Nc1nonc1-n1nncc1-c1cccnc1`: the growth is 101%.

Take `COc1cc(C(C)n2cc(-c3ccccc3)nn2)ccc1OC1CCCCC1` (stereo unspecified): the growth was 91.4%.

As for `Nc1ccc(-c2nn3c(CCC(=O)c4nc5ncccc5[nH]4)nnc3s2)c(O)c1`, the growth is 74%.

Regarding `O=NN(C(=O)NC1CCC(C(=O)O)CC1)C1CCC(C(=O)O)CC1` (stereo unspecified), the growth was 107%.

Turning to `COc1ccc(OC)c(/C=C/C(=O)c2c(C)nc3ccccc3c2/C=C/c2ccccc2)c1`, the growth was 68%.

As to `Cc1nc(Nc2ccccn2)sc1C(=O)/C=C/c1ccc(Cl)cc1`, the growth is 18.5%.

In the case of `O=C(Nc1ccc(-c2nc3ccc(NC(=O)c4ccc(Cl)cc4)cc3[nH]2)cc1)c1ccc(Cl)cc1`, the growth is 57.9%.

On to `O=C(COc1cc(O)c2c(=O)cc(-c3ccccc3)oc2c1)Nc1ccccc1C(F)(F)F`, for which the growth was 15.5%.

Regarding `COc1ccc(CCN2C(=O)CCSC2=S)cc1OC`, the growth was 93.7%.

With `COc1ccc(Cn2c(Br)c3c(c2Br)-c2nc(N)sc2CC3)cc1`, the growth was 34.1%.

The values are drawn from PubChem BioAssay (NCI).
